Screening results (PubChem)
hcDAF-12 act – activates DAF-12 receptor from parasite H. contortus; HEK293 hcDAF-12 lit1-tk-luc reporter, luminescence; 0% DMSO, 100% Δ7-dafachronic acid; activation, % at 6.8 µM; actives 1.4% (n = 370,000); AID 652067;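 active = activation above the mean of all tested compounds plus 3 SD, cut at about 5.5% in these data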;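 note: 100% = response to 3 µM Δ7-dafachronic acid high control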
DAX1 inh-1 – NR0B1 (DAX1) inhibition; actives 0.99% (n = 340,000); HEK293 Gal4-DAX1 luciferase reporter, luminescence; AID 504766; P51843; inhibition, % at 6.75 µM;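 active = inhibition above the mean over all tested compounds plus 3 SD, cut at about 4.2% in these data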;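 note: 0% = DAX1-transfected cells with DMSO and 100% = empty-vector control cells with DMSO; inhibition shows as a rise in luminescence from relieved DAX1 repression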
Target sequence (P51843 207-470 limits assumed): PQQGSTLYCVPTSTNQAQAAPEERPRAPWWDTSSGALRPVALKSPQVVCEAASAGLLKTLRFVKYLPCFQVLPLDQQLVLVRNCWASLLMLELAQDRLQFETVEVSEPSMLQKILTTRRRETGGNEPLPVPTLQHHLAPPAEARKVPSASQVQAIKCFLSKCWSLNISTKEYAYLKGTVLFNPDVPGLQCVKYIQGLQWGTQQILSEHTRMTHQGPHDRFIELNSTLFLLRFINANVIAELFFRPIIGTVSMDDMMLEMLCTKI
ssDAF-12 act – activators of S. stercoralis DAF-12 nuclear receptor | HEK293 ssDAF-12/GRIP1 lit1-tk-luc reporter, luminescence; % of 3 µM dafachronic acid response | activation, % at 6.8 µM | actives 1% (n = 370,000) | AID 652126;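 active = activation above the mean over all tested compounds plus 3 SD, cut at about 0.9% in these data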;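 note: 0% = DMSO-only wells and 100% = 3 µM delta7-dafachronic acid wells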
Rev-erbA mod – modulators of human Rev-erb alpha DNA binding. P20393. Rev-erbα–FITC-DNA binding, fluorescence polarization, 90 min. activity, % at 10 µM. actives 0.79% (n = 370,000);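 active = activity above about 14%, limit read from the data; passing the limit was not always enough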;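 note: 0% = DMSO wells with 35 nM protein and 100% = DMSO wells with 750 nM protein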
DAX1 inh-2 – inhibitors of DAX1 repression of SF-1 activated StAR promoter; HEK293T StAR-luciferase reporter, SF-1/DAX-1 repression relief; inhibition, % at 6.8 µM; actives 1.1% (n = 370,000);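 active = inhibition above the mean over all tested compounds plus 3 SD, cut at about 3.6% in these data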;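 note: 0% = DAX-1 cells with DMSO and 100% = cells lacking DAX-1 with DMSO; higher inhibition means more luminescence from relief of DAX-1 repression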
hgDAF-12 ag – hgDAF-12 agonism, primary luciferase screen | actives 1.8% (n = 370,000) | AID 687014 | activation, % at 6.8 µM | HEK293 GAL4-hgDAF12 UAS-luciferase reporter, agonist luminescence; normalized to butyrate control;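 active = activation above a cutoff set at the mean of all screened compounds plus 3 SD, cut at about 10% in these data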;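 note: 0% = DMSO wells and 100% = sodium butyrate wells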
An asterisk follows results filed as active; · = not tested or not shown. Hits are enriched below; roughly 4.8% of the tested compounds scored in any of these assays.

SMILES	hcDAF-12 act	DAX1 inh-1	ssDAF-12 act	Rev-erbA mod	DAX1 inh-2	hgDAF-12 ag
CNCc1cc(Br)c(OCC(=O)Nc2ccccc2OC)c(OC)c1	-1	-1	-1	6	0	1
COCCNC(=O)/C(C#N)=C/c1ccc(OCc2ccc(F)cc2)cc1	2	0	-2	-6	-1	13*
CCOc1ccc(N(C)c2ccc(/C=C3/SC(=S)NC3=O)cc2)cc1	-1	-1	-1	17	0	-3
CC(=O)Nc1ccc2c(c1)OCCOCCOc1cc(NC(C)=O)ccc1OCCOCCOCCO2	-3	·	0	6	-1	-2
Cc1c(Cl)c([N+](=O)[O-])nn1CC(=O)N1CCN(Cc2ccccc2)CC1	-1	4.4*	-1	2	-1	0
O=C(NC(=S)Nc1ccccc1[N+](=O)[O-])c1ccccc1Cl	0	0	-1	-5	1	7
COc1cc2ccc(=O)oc2cc1O	-1	5.1*	-2	-9	0	-4
O=C(NC1CCCCC1)c1ccccc1NC(=O)C1CC1	-1	-1	-1	2	-1	-2
CC(Sc1nnc(-c2ccc(OC(F)F)cc2)n1N)C(=O)NCC1CCCO1 (stereo not given)	0	0	-1	-3	4.4*	1
c1ccc2nc3c(nc2c1)OCC1CCCCN31 (stereo not given)	6.2*	4	1	-6	1	8
O=C1N=c2ccccc2=C1c1sc(=S)n(NC(=O)c2ccccc2)c1O	3	0	1.0*	3	1	2
O=C(CCSc1ccccc1)N1CCN(c2ccccc2)CC1	2	3	0	1	3	12*
CNc1cc(OC)c(C(=O)N[C@@H]2CCN(Cc3ccccc3)[C@@H]2C)cc1Cl	·	·	·	-1	·	·
O=C1/C(=C\c2ccccc2)CCc2c1[nH]c1ccccc21	6	-1	0	-1	-1	13*
CCCCN1CN2CCc3ccccc3C2CS1(=O)=O (stereo not given)	-5	·	-1	2	1	0
O=C1/C(=C/c2cccc(O)c2)SC(=S)N1CC1CCCO1 (stereo not given)	1	1	-1	4	-1	9
CC(C)c1ccc(/C=C/C2=NNC(=O)CC2)cc1	0	2	-1	2	2	11*
O=C(N[C@H](Cc1ccccc1)C(=O)N1CCCN(Cc2ccccc2F)CC1)[C@H]1O[C@@H](n2ccc(=O)[nH]c2=O)[C@H](O)[C@@H]1O	1	·	0	2	0	6
CC(=O)Nc1ccc(C(/C=C/c2ccccc2)Cc2ccccc2)cc1 (stereo not given)	-2	·	-1	-1	-1	3
COc1ccc(-c2noc(C3CCCN(C(=O)c4ccc(C)cc4)C3)n2)cc1 (stereo not given)	-2	0	-2	4	0	0
COc1cccc(N(C)C(=O)[C@@H](C)[C@@H](O)c2ccc(C(C)=O)cc2)c1	-1	·	-1	-1	-1	2
CC(C)=C(C#N)c1nc2ccccc2s1	3	5.4*	0	-2	1	3
C[C@H]1COc2cccc(N3CCCC3)c2S(=O)(=O)N1	-1	·	-1	-5	1	-1
Nc1[nH]c(C(=O)c2ccccc2)c(-c2ccc3ccccc3c2)c1C(=O)NCCc1ccc(Cl)cc1	-2	·	-2	0	·	6
O=C1c2ccccc2C(c2nnnn2-c2ccc3ccccc3c2)N1C1CC1 (stereo not given)	1	·	-1	-3	2	-1
SMILES	hcDAF-12 act	DAX1 inh-1	ssDAF-12 act	Rev-erbA mod	DAX1 inh-2	hgDAF-12 ag
COC(=O)[C@]12C[C@H](CC(=O)NCc3ccccc3)C(=O)N(Cc3ccccc3)C1=C[C@H](C(C)(C)C)O[C@@H]2C	0	·	-1	-10	-1	0
COc1ccc(NC(=O)Nc2cc3oc4ccccc4c3cc2OC)cc1	2	-1	-1	3	0	3
CC(=O)Nc1ccc(C(=O)N/N=C/c2ccccc2OCc2ccccc2)cc1	-1	4.3*	-1	9	0	7
COCCNC(=O)/C(C#N)=C/c1ccc(C(=O)O)cc1	-1	5.0*	-1	·	0	-1
C/C(=N/O)c1ccccn1	-2	3	-1	-4	-1	-2
COc1ccc(/C=c2\sc3nc(-c4ccccc4OC)nn3c2=O)c(OC)c1	4	0	0.9*	1	0	2
